We go through 38 compounds from PubChem BioAssay (NCI).

Molecules are shown by their SMILES. Values joined by “and” are separate entries in the source; they are usually repeats but may differ in a detail not shown here. Identical values can stand only once. About 83,000 compounds went through this panel and 20% of them were active in at least one assay; those are over-represented in the sample as a whole.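 In brief: 96-well plates, 48 h treatment, single concentration, percent growth endpoint.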 Active and inactive are the calls of the source. Rule for the calls: active = growth percent below 10; inactive = the rest.

This experiment relates to MDA-MB-468 breast. Kind of experiment: NCI-60 one-dose screen, 48 h (100 = growth as untreated, 0 = no growth, -100 = all killed). To be noted: 10 µM unless noted.

As to `O=C(Nc1ccc(-n2ccc3c(NC(=O)c4ccccc4)nccc32)cc1)c1cccc(C(F)(F)F)c1`, the growth is 16.8% (inactive).
Take `COc1ccc2oc3cc(NCCN(C)C)ccc3c(=O)c2c1`: the growth is 103% (inactive) and 88.7% (inactive).
As to `COc1ccc(C(=O)/C=C/c2cc3c(c(OC)c2)OCC(=O)N3)cc1`, the growth was 42.3% (inactive).
On to `COc1cc(OC)c2cc(C(=O)O)c(=O)oc2c1`, for which the growth was 99.9% (inactive).
Take `O=C1c2ccccc2CCC12OC2c1cn(-c2ccccc2)nc1-c1ccc(Cl)cc1` (stereo not drawn): the growth was 92.5% (inactive).
Then `O=C(Nc1ccc2ncnc(Nc3ccc(F)c(Cl)c3)c2c1)c1cccs1`, with -23.8% (active); and `CCCCCCNC(=O)Oc1ccc(/C(=C(/C)Cc2ccc(OC)cc2)c2ccc(OCCCN(C)C)cc2)cc1`, with -17.3% (active).
With `CC1CC(=O)OC(C)C1` (stereo not drawn), the growth is 99.6% (inactive).
Regarding `Cc1ccc(-c2csc(NC(=O)CSc3nc(-c4ccccc4)cc(=O)[nH]3)n2)cc1`, the growth was 108% (inactive).
With `CC1=C2C(=C[C@@](C)(COS(N)(=O)=O)[C@@H]2O)C(=O)[C@](C)(O)C12CC2`, the growth was -34% (active).
Under `Nc1ccn(C2OC(CO)C(O)C2F)c(=O)n1` (stereo not drawn) stands 96.3% (inactive); under `O=C1CC(=O)N(C(=O)c2nn(-c3ccc(Cl)cc3)cc2O)N1`, 62.4% (inactive); under `N=C(N)c1ccc(-c2ccc(-c3ccc(Cl)cc3Cl)o2)cc1`, -84.4% (active).
In the case of `COc1cc(/C=C/C(=O)c2cccnc2Nc2ccc(F)cc2)cc(OC)c1OC`, the growth is 16.3% (inactive).
Turning to `C/C=C/C=C1\C[C@H]2CO[C@H](O2)C1=O`, the growth is 103% (inactive).
`Clc1cccc(Cl)c1C(Nc1nc2ccccc2s1)Nc1nc2ccccc2s1`: the growth is 72.3% (inactive).
As for `CNC(=O)c1cc(Oc2ccc(NC(=O)Nc3cc(C(C)(C)C)nn3-c3ccc4ncccc4c3)c(F)c2)ccn1`, the growth is -61.8% (active).
Then `Cc1c(-n2nnc(-c3nc4ccccc4s3)c2N)c(=O)n(-c2ccccc2)n1C`, with 110% (inactive); and `CCOC(=O)c1cc(C(=O)c2ccc(OC)c(OC)c2)n2ccc(/C=C/c3cc[n+](CC(=O)c4ccc(OC)c(OC)c4)cc3)cc12`, with 71.9% (inactive).
For the compound `C=C(C)[C@@H]1CC[C@]2(N=C=O)CC[C@]3(C)[C@H](CC[C@@H]4[C@@]5(C)Cc6c([nH]c7ccccc67)C(C)(C)[C@@H]5CC[C@]43C)[C@@H]12`, the growth is 92.5% (inactive).
In the case of `Cc1cc(NN=C(c2ccc(O)cc2)c2ccc(O)cc2)c([N+](=O)[O-])cc1[N+](=O)[O-]`, the growth was 92.8% (inactive).
`CCO/C=N/NC(=O)c1ccncc1`: the growth was 107% (inactive).
For `CCCSc1nc(N)nc2nc[nH]c12`, the growth is 113% (inactive).
Turning to `C[C@@H](C[C@H](CCO)c1ccccc1)c1ccc2ccccc2c1`, the growth is -54.1% (active).
In the case of `COc1ccc(-c2nn(-c3cccc(Cl)c3)cc2C=C(C#N)C#N)cc1`, the growth was -2.82% (active).
Take `CCC(C)C1(C2CCCC2)NC(=O)NC1=O` (stereo not drawn): the growth is 115% (inactive) and 121% (inactive).
On to `O=C(CC(=O)c1ccccc1F)Nc1ccc([N+](=O)[O-])cc1`, for which the growth was 90.9% (inactive).
Turning to `N#Cc1c(-c2ccccc2)c(C#N)c2c(C#N)c(N)nn2c1N`, the growth is 25.9% (inactive).
`CN1CCN(CCCOc2cccc3nc(Nc4ccc(Cl)c(C(F)(F)F)c4)ccc23)CC1`: the growth was -2.83% (active).
Under `COc1cc(-c2cc(-c3ccc(Nc4ccnc5cc(Cl)ccc45)cc3)nc(N3CCOCC3)n2)cc(OC)c1OC` stands -43.9% (active).
`COc1ccc(-c2ccc(-c3ccc(C(=N)N)cn3)o2)cc1`: the growth was 48.7% (inactive).
With `Cc1ccc(OCCn2ccc(=O)n(CCOc3ccc(Cl)cc3C(=O)c3cc(C)cc(C)c3)c2=O)cc1`, the growth is -0.179% (active).
As to `Cn1c(=O)c2[nH]c(C(O)C(O)C(O)C(O)CO)nc2n(C)c1=O` (stereo not drawn), the growth is 118% (inactive).
For `CN1CCN(Cc2cc(NC(=O)c3cccc(C#Cc4cccc5[nH]nc(N)c45)c3)cc(C(F)(F)F)c2)CC1`, the growth is 10.8% (inactive).
`CCCCCCCCN(CCCCCCCC)CC(O)c1cc(Cl)ccc1OC` (stereo not drawn): the growth was 32.6% (inactive).
For `CC1=C2[C@@H](CC1)[C@]1(C)O[C@@](C(C)C)(C[C@H]1OC(=O)CO)[C@H]2OC(=O)CCCc1ccccc1`, the growth is 88.3% (inactive).
Under `COC(=O)c1[nH]nc(OC)c1C1(C(C#N)c2nc3ccccc3s2)CCCc2ccccc21` (stereo not drawn) stands 98.2% (inactive).
With `N#Cc1c(N)nnn1Cc1cc(=O)oc2ccc(O)cc12`, the growth was 101% (inactive).
